Source: PubChem BioAssay (NCI)
Several values for one entry are separate records, joined by “and”; a condition that tells them apart may be missing. Identical values can stand only once. About 83,000 compounds went through this panel and 20% of them were active in at least one assay; those are over-represented in the sample as a whole.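 Each cell line was grown in a 96-well plate and treated with one concentration of compound for 48 hours. Values below 10 were considered active.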 Activity calls are given as the source filed them.

Legend:
Test in all cases: NCI-60 one-dose screen, 48 h (100 = growth as untreated, 0 = no growth, -100 = all killed)
Conditions in all cases: 10 µM unless noted
SK-MEL-2 melanoma = system: SK-MEL-2 melanoma
EKVX NSCLC = system: EKVX NSCLC
SN12C renal = system: SN12C renal
UO-31 renal = system: UO-31 renal
TK-10 renal = system: TK-10 renal
ACHN renal = system: ACHN renal
CAKI-1 renal = system: CAKI-1 renal
A498 renal = system: A498 renal
CCRF-CEM leukemia = system: CCRF-CEM leukemia
MOLT-4 leukemia = system: MOLT-4 leukemia
SR leukemia = system: SR leukemia
RPMI-8226 leukemia = system: RPMI-8226 leukemia
OVCAR-8 ovarian = system: OVCAR-8 ovarian
OVCAR-5 ovarian = system: OVCAR-5 ovarian
OVCAR-4 ovarian = system: OVCAR-4 ovarian
SK-OV-3 ovarian = system: SK-OV-3 ovarian
IGROV1 ovarian = system: IGROV1 ovarian
OVCAR-3 ovarian = system: OVCAR-3 ovarian
HS 578T breast = system: HS 578T breast
NCI/ADR-RES ovarian = system: NCI/ADR-RES ovarian

| Compound | growth (SK-MEL-2 melanoma) | growth (EKVX NSCLC) | growth (SN12C renal) | growth (UO-31 renal) | growth (TK-10 renal) | growth (ACHN renal) | growth (CAKI-1 renal) | growth (A498 renal) | growth (CCRF-CEM leukemia) | growth (MOLT-4 leukemia) | growth (SR leukemia) | growth (RPMI-8226 leukemia) | growth (OVCAR-8 ovarian) | growth (OVCAR-5 ovarian) | growth (OVCAR-4 ovarian) | growth (SK-OV-3 ovarian) | growth (IGROV1 ovarian) | growth (OVCAR-3 ovarian) | growth (HS 578T breast) | growth (NCI/ADR-RES ovarian) |
| --- | --- | --- | --- | --- | --- | --- | --- | --- | --- | --- | --- | --- | --- | --- | --- | --- | --- | --- | --- | --- |
| O=C(/C=C/c1ccc([N+](=O)[O-])cc1)c1ccccc1 | 91.1% (inactive) | 90.8% (inactive) | 99.8% (inactive) | 74.8% (inactive) | 68.9% (inactive) | 99.6% (inactive) | 96.2% (inactive) | 103% (inactive) | 76.7% (inactive) | 55.1% (inactive) | 7.6% (active) | 41.6% (inactive) | 98.3% (inactive) | 106% (inactive) | 98.1% (inactive) | 92.5% (inactive) | 87.3% (inactive) | 99.6% (inactive) | 93.2% (inactive) | 103% (inactive) |
| N=c1ccccn1CCO | 104% (inactive) | 121% (inactive) | 98.1% (inactive) | 85.4% (inactive) | 109% (inactive) | 102% (inactive) | 106% (inactive) | 89.9% (inactive) | 102% (inactive) | 93.4% (inactive) | 87.7% (inactive) | 98.3% (inactive) | 104% (inactive) | 99% (inactive) | 122% (inactive) | 100% (inactive) | 112% (inactive) | 121% (inactive) | 110% (inactive) | 116% (inactive) |
| CC(=O)N1N=C(c2ccc(Nc3nc(Nc4ccc(F)cc4)nc(Nc4ccc(Cl)cc4)n3)cc2)CC1c1ccc(N(C)C)cc1 (stereo not given) | 30.8% (inactive) | 43.1% (inactive) | 66% (inactive) | 50.8% (inactive) | 50.5% (inactive) | 61.8% (inactive) | 35.3% (inactive) | 68.4% (inactive) | -27.6% (active) | 29.4% (inactive) | -9.66% (active) | 55% (inactive) | 40.2% (inactive) | 65.9% (inactive) | 47.8% (inactive) | 85.1% (inactive) | 60.8% (inactive) | 63.5% (inactive) | 24.6% (inactive) | 48.3% (inactive) |
| Cc1nc2sc(C(=O)Nc3cccc4ccccc34)c(N)c2cc1C(=O)/C=C/c1ccccc1 | 27% (inactive) | 41.1% (inactive) | -44.3% (active) | -82.6% (active) | 4.36% (active) | 5.45% (active) | -60.6% (active) | -5.08% (active) | 5.51% (active) | 18.4% (inactive) | 13.2% (inactive) | -27% (active) | -13.9% (active) | 13.6% (inactive) | 34.6% (inactive) | 27.1% (inactive) | 4.15% (active) | -67.8% (active) | 16.1% (inactive) | -11.3% (active) |
| COc1cc(C(=O)c2ccccc2C(=O)O)c(OC)c2c1CCCC2 | 115% (inactive) | 87.7% (inactive) | 96.4% (inactive) and 98.3% (inactive) | 81.9% (inactive) and 84.1% (inactive) | 67.5% (inactive) and 107% (inactive) | 102% (inactive) and 103% (inactive) | 98.2% (inactive) and 98.9% (inactive) | 52.8% (inactive) and 110% (inactive) | 113% (inactive) and 90.4% (inactive) | 86.3% (inactive) and 95.7% (inactive) | 67.3% (inactive) and 94.9% (inactive) | 108% (inactive) and 93.7% (inactive) | 104% (inactive) and 101% (inactive) | 112% (inactive) and 106% (inactive) | 99.3% (inactive) and 98.9% (inactive) | 113% (inactive) and 106% (inactive) | 127% (inactive) and 105% (inactive) | 93.3% (inactive) and 105% (inactive) | 103% (inactive) and 112% (inactive) | 103% (inactive) and 104% (inactive) |
| CCOC(=O)C(=Cc1ccc(C#N)cc1)C(=O)OCC | 42.9% (inactive) | 77.2% (inactive) | 45.9% (inactive) | -33.9% (active) | -1.52% (active) | -64.7% (active) | 48.6% (inactive) | 82.3% (inactive) | 2.95% (active) | 10.6% (inactive) | 0.158% (active) | -1.68% (active) | 34.5% (inactive) | 30.8% (inactive) | 53.9% (inactive) | 84.9% (inactive) | 32.7% (inactive) | 17% (inactive) | 78.5% (inactive) | 20.3% (inactive) |
| COc1cc(N=Nc2ccc(O)c3ncccc23)c2ncccc2c1 | 61.3% (inactive) | 65.8% (inactive) | 68.6% (inactive) | 16.6% (inactive) | 69.2% (inactive) | 4.47% (active) | 17.3% (inactive) | 74.9% (inactive) | 5% (active) | 6.75% (active) | 7.54% (active) | 31.7% (inactive) | 17.1% (inactive) | 59.8% (inactive) | 17.4% (inactive) | 43.3% (inactive) | 27.4% (inactive) | 30.3% (inactive) | 33.9% (inactive) | -1.77% (active) |
| COc1cc(CNC(=O)CCCC/C=C/C(C)C)ccc1OCc1cn(-c2ccc([N+](=O)[O-])cc2)nn1 | 92% (inactive) | 75.3% (inactive) | 91.7% (inactive) | 60.6% (inactive) | 92.7% (inactive) | 90.7% (inactive) | 96.7% (inactive) | 82% (inactive) | 84.9% (inactive) | 79.3% (inactive) | 62.2% (inactive) | 61.8% (inactive) | 82.9% (inactive) | 99.1% (inactive) | 87.2% (inactive) | 76.7% (inactive) | 90.4% (inactive) | 92.7% (inactive) | 95.8% (inactive) | 29% (inactive) |
| COC(=O)/C=C1/SC(=Nc2ccc([N+](=O)[O-])cc2)N(CCc2c[nH]c3ccccc23)C1=O | 68.1% (inactive) | 87.2% (inactive) | 58.8% (inactive) | 48.8% (inactive) | 103% (inactive) | 64.6% (inactive) | 73.1% (inactive) | 78.2% (inactive) | 8.51% (active) | -2.1% (active) | 1.73% (active) | 2.18% (active) | 42% (inactive) | 112% (inactive) | 66.2% (inactive) | 105% (inactive) | 62% (inactive) | 43.1% (inactive) | 63.5% (inactive) | 66.9% (inactive) |
| Cc1ccc(/C=C/c2c(C(=O)/C=C/c3ccccc3)c(C)nc3ccccc23)cc1 | 2.34% (active) | 46.5% (inactive) | 36.9% (inactive) | 18.4% (inactive) | 29.3% (inactive) | 8.19% (active) | 22.3% (inactive) | 59.3% (inactive) | 5.43% (active) | 6.13% (active) | 12.7% (inactive) | -7.87% (active) | 1.99% (active) | 1.05% (active) | 39.9% (inactive) | 70.1% (inactive) | 11.3% (inactive) | -22% (active) | 35.6% (inactive) | 8.38% (active) |
| COc1ccc(CCNC(=O)COc2cc3c(Nc4ccc(F)c(Cl)c4)ncnc3cc2OC)cc1OC | 86.9% (inactive) | 78.2% (inactive) | 85.2% (inactive) | 46.8% (inactive) | 37.4% (inactive) | 49% (inactive) | 46.5% (inactive) | 55.6% (inactive) | 100% (inactive) | 93.4% (inactive) | 82.3% (inactive) | 90.1% (inactive) | 103% (inactive) | 65.4% (inactive) | 92.4% (inactive) | 89.8% (inactive) | 46.3% (inactive) | 82.8% (inactive) | 92.4% (inactive) | 85.6% (inactive) |
| CN1CCN(C(=O)OCc2nc3c(N4CCOCC4)nc(Cl)nc3n2C)CC1 | -57.4% (active) | -43.6% (active) | -75.1% (active) | -100% (active) | -78% (active) | -94.5% (active) | -75.2% (active) | -15.5% (active) | -6.96% (active) | -24.8% (active) | -28% (active) | -28.2% (active) | -80.3% (active) | -73.7% (active) | -39.5% (active) | 69.9% (inactive) | -95.4% (active) | -80.4% (active) | -31.2% (active) | -1.09% (active) |
| C/C=C(/C)C(=O)O[C@@H]1CC(C)(C)CC2C34OC(=O)[C@@]21CC[C@@]3(C)[C@]1(C)CCC2C(C)(C)C(=O)CC[C@]2(C)C1C[C@@H]4Cl (stereo not given in full) | 103% (inactive) | 92% (inactive) | 102% (inactive) | 84.2% (inactive) | 87.2% (inactive) | 102% (inactive) | 79.9% (inactive) | 89.7% (inactive) | 98.1% (inactive) | 99.6% (inactive) | 108% (inactive) | 91% (inactive) | 96% (inactive) | 95.9% (inactive) | 96.2% (inactive) | 99.7% (inactive) | 96.8% (inactive) | 115% (inactive) | 99.8% (inactive) | 106% (inactive) |
| N=C(N)c1ccc(-c2ccc(-c3ccc(F)cc3)s2)nc1 | 101% (inactive) | 79.3% (inactive) | 75.3% (inactive) | 74.1% (inactive) | 108% (inactive) | 76% (inactive) | 65.4% (inactive) | 79% (inactive) | 47.8% (inactive) | 26.3% (inactive) | 3.85% (active) | 5.51% (active) | 68.9% (inactive) | 77.6% (inactive) | 79.7% (inactive) | 86.3% (inactive) | 65.7% (inactive) | 76.9% (inactive) | 84.2% (inactive) | 93.5% (inactive) |
